# Screens as filed in PubChem.
# LNCaP diff act: activators of LNCaP prostate cell differentiation, primary screen, flow cytometry side scatter | 24,000 compounds, 0.56% hits | side scatter shift, % at 10 µM | AID 795, 2007 | 4 d;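 active = side scatter shift above 30%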;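 also: androgen-responsive LNCaP prostate cancer cells in charcoal-stripped serum medium; higher shift means more granular cells and more differentiation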
# Autofluor Jurkat: compound autofluorescence on Jurkat cells, primary screen, artefact control for VLA-4 allosteric ligand project, cell-based, flow cytometry; AID 576, 2007; 24,000 compounds, 0.61% hits; fluorescence ratio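 (tested at 10 µM compound in the well)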; stronger effect = higher value; 1 = vehicle-only cell background;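 active = fluorescence ratio above 2.44, which is 1 plus 3 SD of all ratios; inconclusive = signal too bright to measure linearly, ratio around 10 or more; inactive = fluorescence ratio below 2.44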;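 also: green fluorescence of cells measured with 488 nm excitation and 530 nm emission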
# VLA-4 antagonist: inhibitors of LDV-FITC binding to Mn2+-activated VLA-4, primary screen, Jurkat cells; Integrin alpha-4 (Homo sapiens), P13612; LDV-FITC binding with Mn2+, flow cytometry; 100% = Mn2+-driven binding gain fully reversed; inhibition, % at 10 µM (by protocol); 24,000 compounds, 0.2% hits;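 active = inhibition above 50%; inconclusive = compound itself fluorescent, judged against control cell fluorescence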
# VLA-4 agonist: enhancers of LDV-FITC binding to VLA-4 integrin, primary screen, Jurkat cells, flow cytometry; AID 528, 2006; activation, % at 10 µM (by protocol); Integrin alpha-4 (Homo sapiens), P13612; 24,000 tested, under 10 active;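 active = fluorescent ligand binding to cells raised by more than 40% of the manganese-induced maximum; inconclusive = compound's own fluorescence above 85% of the ligand control signal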
# 26S disassembly: inhibitors of ATP-driven 26S proteasome dissociation, primary screen, biochemical, bead-based flow cytometry, GFP-tagged proteasome | anti-FLAG beads, GFP-proteasome disassembly | inhibition of disassembly, % (concentration not given with the values) | AID 751, 2007 | 24,000 compounds, 0.2% hits;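 active = inhibition of disassembly above about 33%, limit read from the data; inconclusive = likely self-fluorescent, control bead median signal at least 40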;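 also: higher percent means more bead fluorescence retained so stronger block of disassembly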
# Numbers stand for hits; i = inactive; ? = inconclusive. Hits are enriched below; roughly 1.6% of the tested compounds scored in any of these assays.
SMILES,LNCaP diff act,Autofluor Jurkat,VLA-4 antagonist,VLA-4 agonist,26S disassembly
CC(C)[C@@]1(NC(=O)[C@@H]2C=C3c4cccc5[nH]cc(c45)C[C@H]3N(C)C2)O[C@@]2(O)[C@@H]3CCCN3C(=O)[C@H](Cc3ccccc3)N2C1=O,i,3.5,?,?,i
NCC1(CC(=O)O)CCCCC1,i,i,i,i,i
